# Test results published in PubChem BioAssay (NCATS).
# Values joined by “and” are separate entries in the source; they are usually repeats but may differ in a detail not shown here. Equal entries are not always repeated. Records with an inconclusive call do not appear. A call without a number means that no potency is given here. Active and inactive are the calls of the source. Calls follow the shape of the dose curve; as a rule, active = well fitted curve in the direction sought with a large enough effect; inconclusive = small, poorly fitted or top-dose-only effect, or another doubt; inactive = no such curve, though single readings can be large; an effect the other way counts as inactive or inconclusive.
# Assays:
# [1] = molecular target: Thioredoxin reductase 1, cytoplasmic (Rattus norvegicus) (UniProt O89049); assay: qHTS Assay for Substrates of Mammalian Selenoprotein Thioredoxin Reductase 1 (TrxR1) (AID 488772);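 also: series mostly up to about 57 µM; a drop in NADPH fluorescence below the no-compound background marks a TrxR1 substrate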
# Chain of Thioredoxin reductase 1, cytoplasmic (Rattus norvegicus) (O89049 whole entry, looked up): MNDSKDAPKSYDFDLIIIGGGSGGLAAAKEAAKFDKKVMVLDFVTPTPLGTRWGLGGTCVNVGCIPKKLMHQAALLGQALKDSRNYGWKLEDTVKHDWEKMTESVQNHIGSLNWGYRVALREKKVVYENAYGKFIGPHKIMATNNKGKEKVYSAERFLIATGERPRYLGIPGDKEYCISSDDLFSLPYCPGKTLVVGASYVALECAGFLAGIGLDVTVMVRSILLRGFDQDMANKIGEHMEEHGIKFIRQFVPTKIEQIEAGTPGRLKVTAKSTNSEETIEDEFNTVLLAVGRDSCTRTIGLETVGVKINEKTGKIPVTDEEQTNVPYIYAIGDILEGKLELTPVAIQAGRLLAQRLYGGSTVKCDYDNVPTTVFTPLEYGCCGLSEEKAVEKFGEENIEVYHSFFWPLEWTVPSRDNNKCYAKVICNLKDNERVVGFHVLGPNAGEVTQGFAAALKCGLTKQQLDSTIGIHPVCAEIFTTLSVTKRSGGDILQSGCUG
# Summary of the method: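 In this dual-purpose format, potential substrates are identified from the first fluorescence read after selenite addition, not from the 8-minute delta. Rat enzyme is preincubated with NADPH and then with compound at ~22 deg C.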
# [2] = molecular target: Thioredoxin reductase 1, cytoplasmic (Rattus norvegicus) (UniProt O89049); assay: qHTS Assay for Inhibitors of Mammalian Selenoprotein Thioredoxin Reductase 1 (TrxR1) (AID 488773); conditions: Potency: inhibition; also: nearly all actives have a fitted effect of over 40% in size; also: potency is read from the fitted curve at half-maximal effect
# Summary of the method: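 Inhibition is scored from the loss of NADPH fluorescence between first and last reads of an 8-min kinetic run. Selenite (400 uM) was the substrate, added after 15 min compound preincubation at room temperature.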
# [3] = molecular target: Flap endonuclease 1 (Homo sapiens) (UniProt P39748); assay: qHTS Validation Assay for the Inhibitors of Human Flap endonuclease 1 (FEN1) (AID 488816)
# Chain of Flap endonuclease 1 (Homo sapiens) (P39748 whole entry, looked up): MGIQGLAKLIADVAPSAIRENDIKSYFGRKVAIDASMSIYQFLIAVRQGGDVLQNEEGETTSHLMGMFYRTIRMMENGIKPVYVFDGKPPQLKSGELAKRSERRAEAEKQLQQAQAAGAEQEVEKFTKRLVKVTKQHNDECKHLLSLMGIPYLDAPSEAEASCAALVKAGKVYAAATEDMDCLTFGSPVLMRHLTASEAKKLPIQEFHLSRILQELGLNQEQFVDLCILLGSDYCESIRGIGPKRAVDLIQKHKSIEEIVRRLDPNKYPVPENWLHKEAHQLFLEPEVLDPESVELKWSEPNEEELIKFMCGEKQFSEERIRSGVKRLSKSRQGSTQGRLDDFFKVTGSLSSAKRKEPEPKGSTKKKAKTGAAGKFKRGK
# Summary of the method: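 qHTS format: compounds and 10 nM FEN1 incubated 15 min at room temperature before adding 50 nM substrate. Cleavage followed by reads at 0 and 15 min; normalized data fitted to a four-parameter Hill curve.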
# [4] = molecular target: M-phase phosphoprotein 8 (Homo sapiens) (UniProt Q99549); assay: qHTS Validation Assay for Inhibitors for MPP8 Chromodomain Interactions with Methylated Histone Tails (AID 488949); also: nearly all actives have a fitted effect of over 55% in size; also: potency is read from the fitted curve at half-maximal effect
# Chain of M-phase phosphoprotein 8 (Homo sapiens) (Q99549 whole entry, looked up): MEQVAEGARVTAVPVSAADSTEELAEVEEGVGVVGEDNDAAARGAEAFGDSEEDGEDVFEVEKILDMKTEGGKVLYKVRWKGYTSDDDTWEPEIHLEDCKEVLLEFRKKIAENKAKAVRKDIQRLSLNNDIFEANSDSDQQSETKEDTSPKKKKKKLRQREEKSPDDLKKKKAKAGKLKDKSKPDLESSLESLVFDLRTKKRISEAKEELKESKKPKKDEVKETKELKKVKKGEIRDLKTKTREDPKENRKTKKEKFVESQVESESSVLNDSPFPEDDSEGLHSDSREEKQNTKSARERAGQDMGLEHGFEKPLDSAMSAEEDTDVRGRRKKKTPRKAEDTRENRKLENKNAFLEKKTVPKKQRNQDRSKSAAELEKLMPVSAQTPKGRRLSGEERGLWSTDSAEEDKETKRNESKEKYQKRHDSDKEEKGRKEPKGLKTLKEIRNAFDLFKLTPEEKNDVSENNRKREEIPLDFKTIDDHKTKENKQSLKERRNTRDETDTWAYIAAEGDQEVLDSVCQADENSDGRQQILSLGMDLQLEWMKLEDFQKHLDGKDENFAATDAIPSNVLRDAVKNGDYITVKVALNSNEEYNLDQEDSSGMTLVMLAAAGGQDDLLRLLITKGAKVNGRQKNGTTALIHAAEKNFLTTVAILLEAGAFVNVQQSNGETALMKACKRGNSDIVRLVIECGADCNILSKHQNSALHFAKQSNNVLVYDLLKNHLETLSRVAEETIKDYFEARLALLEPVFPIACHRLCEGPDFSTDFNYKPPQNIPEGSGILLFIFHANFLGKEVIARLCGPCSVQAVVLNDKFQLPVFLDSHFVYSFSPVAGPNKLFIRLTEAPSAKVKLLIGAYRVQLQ
# Summary of the method: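 MPP8 (50 nM) was pre-bound to 50 nM biotinylated H3(1-18)K9me3 peptide in PBS pH 7.4 with 0.01% Tween-20. Compounds were then added for 30 min at room temperature, and complex disruption was read by AlphaScreen with streptavidin donor and nickel-chelate acceptor beads.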
# [5] = molecular target: Chromobox protein homolog 1 (Homo sapiens) (UniProt P83916); assay: qHTS Validation Assay for Inhibitors of HP1-beta Chromodomain Interactions with Methylated Histone Tails (AID 488953); also: nearly all actives have a fitted effect of over 50% in size; also: potency is read from the fitted curve at half-maximal effect
# Chain of Chromobox protein homolog 1 (Homo sapiens) (P83916 whole entry, looked up): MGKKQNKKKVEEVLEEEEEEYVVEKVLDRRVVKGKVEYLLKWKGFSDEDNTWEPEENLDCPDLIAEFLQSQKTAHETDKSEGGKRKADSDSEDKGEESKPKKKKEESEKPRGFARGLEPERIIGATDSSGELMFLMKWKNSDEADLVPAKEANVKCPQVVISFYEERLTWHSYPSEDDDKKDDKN
# Summary of the method: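 AlphaScreen proximity signal from streptavidin donor and nickel chelate acceptor beads (final 10 ug/mL) after 30 min dark incubation. Compounds had 30 min at room temperature with preformed complex of 50 nM HP1-beta and 50 nM b-H3(1-18)K9me3 in PBS pH 7.4 with 0.01% Tween-20.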
# [6] = molecular target: Methanococcus maripaludis chaperonin (MmCpn) (UniProt Q6LX38); assay: High-Throughput Screening for Modulators of Cytosolic Chaperonin Activity: MmCpn Primary Screen (AID 488978);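 also: 50 nM MmCpn enzyme hydrolysing 30 µM ATP at 37 °C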
# Chain of Methanococcus maripaludis chaperonin (MmCpn) (Q6LX38 1-543): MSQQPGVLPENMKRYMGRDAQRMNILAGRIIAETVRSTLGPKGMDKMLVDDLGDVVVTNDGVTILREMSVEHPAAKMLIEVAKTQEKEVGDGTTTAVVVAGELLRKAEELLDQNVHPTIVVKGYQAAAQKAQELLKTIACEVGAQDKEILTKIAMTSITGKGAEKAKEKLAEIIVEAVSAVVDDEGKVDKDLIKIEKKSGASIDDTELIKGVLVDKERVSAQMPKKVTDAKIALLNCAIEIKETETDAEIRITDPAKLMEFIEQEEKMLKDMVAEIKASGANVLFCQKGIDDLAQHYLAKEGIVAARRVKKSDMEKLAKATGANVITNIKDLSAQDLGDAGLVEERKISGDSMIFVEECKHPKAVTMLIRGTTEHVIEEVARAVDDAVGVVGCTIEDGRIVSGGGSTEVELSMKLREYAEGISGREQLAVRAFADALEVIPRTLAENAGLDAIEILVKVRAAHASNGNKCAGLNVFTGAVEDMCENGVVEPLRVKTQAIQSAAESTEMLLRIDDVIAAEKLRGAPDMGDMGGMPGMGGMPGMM
# Summary of the method: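 MmCpn at 50 nM final was preincubated 5 min at RT with compound. ATP was then added at 30 uM final for 10 min at 37 C. ADP formed was detected by Transcreener HTRF (665/590 nm).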
# [7] = molecular target: D(1A) dopamine receptor (Homo sapiens) (UniProt P21728); assay: HTS Assay for Allosteric Agonists of the Human D1 Dopamine Receptor: Primary Screen for Agonists (AID 488981)
# Chain of D(1A) dopamine receptor (Homo sapiens) (P21728 whole entry, looked up): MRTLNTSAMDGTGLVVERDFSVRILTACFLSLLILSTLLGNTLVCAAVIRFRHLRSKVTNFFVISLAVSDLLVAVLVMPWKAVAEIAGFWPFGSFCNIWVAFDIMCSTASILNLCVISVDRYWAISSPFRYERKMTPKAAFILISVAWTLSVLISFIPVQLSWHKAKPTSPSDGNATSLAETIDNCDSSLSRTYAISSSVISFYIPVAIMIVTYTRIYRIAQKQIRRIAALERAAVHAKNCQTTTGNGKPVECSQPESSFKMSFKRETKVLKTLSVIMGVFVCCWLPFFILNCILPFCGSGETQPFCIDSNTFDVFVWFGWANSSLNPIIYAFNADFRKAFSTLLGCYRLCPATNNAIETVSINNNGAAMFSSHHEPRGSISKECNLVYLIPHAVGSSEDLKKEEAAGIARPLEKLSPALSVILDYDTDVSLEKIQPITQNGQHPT
# Summary of the method: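 Calcium flux in an inducible, force-coupled HEK293 Trex D1 line (overnight at 30 C): agonist mode is the 180 s kinetic read after compound; potentiator mode is the following 180 s read after dopamine at EC20.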
# [8] = molecular target: Transient receptor potential cation channel subfamily V member 1 (Homo sapiens) (UniProt Q8NER1); assay: HTS Assay for Compounds that Act as Enhancers of the Vanilloid Receptor 1 (AID 488979)
# Chain of Transient receptor potential cation channel subfamily V member 1 (Homo sapiens) (Q8NER1 whole entry, looked up): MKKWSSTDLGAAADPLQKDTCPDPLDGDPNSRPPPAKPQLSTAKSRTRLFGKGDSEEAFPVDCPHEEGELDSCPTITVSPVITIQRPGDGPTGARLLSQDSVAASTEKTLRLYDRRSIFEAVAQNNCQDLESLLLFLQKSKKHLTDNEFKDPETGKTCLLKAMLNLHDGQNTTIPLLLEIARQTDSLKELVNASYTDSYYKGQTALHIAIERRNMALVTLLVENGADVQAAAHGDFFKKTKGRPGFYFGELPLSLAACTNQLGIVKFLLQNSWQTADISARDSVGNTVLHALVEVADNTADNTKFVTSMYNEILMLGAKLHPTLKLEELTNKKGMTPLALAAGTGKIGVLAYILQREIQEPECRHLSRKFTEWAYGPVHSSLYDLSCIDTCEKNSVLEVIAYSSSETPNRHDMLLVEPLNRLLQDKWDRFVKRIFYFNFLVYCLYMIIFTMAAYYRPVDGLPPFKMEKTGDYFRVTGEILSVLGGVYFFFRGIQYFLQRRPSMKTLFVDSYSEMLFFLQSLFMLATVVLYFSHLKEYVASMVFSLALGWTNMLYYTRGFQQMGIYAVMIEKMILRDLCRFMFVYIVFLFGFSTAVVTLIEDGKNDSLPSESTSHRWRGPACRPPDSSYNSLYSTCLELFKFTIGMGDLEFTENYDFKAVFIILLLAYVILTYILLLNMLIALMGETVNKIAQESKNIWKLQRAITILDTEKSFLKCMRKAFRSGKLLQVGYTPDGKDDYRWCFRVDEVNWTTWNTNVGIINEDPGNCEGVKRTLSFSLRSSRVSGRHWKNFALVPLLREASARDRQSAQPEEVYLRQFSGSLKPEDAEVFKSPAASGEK
# Summary of the method: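 Calcium influx kinetics via Fluo-8 (480/520 nm) in TRPV1-expressing cells, 2000/well cultured overnight at 35.5C. Compound-alone read 3 min (agonist phase), followed by EC20 capsaicin challenge for 2 min (enhancer phase).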
# [9] = molecular target: Thyrotropin receptor (Homo sapiens) (UniProt P16473); assay: qHTS Assay for Antagonists of the Thyroid Stimulating Hormone Receptor (AID 488980); also: series mostly up to about 58 µM
# Chain of Thyrotropin receptor (Homo sapiens) (P16473 whole entry, looked up): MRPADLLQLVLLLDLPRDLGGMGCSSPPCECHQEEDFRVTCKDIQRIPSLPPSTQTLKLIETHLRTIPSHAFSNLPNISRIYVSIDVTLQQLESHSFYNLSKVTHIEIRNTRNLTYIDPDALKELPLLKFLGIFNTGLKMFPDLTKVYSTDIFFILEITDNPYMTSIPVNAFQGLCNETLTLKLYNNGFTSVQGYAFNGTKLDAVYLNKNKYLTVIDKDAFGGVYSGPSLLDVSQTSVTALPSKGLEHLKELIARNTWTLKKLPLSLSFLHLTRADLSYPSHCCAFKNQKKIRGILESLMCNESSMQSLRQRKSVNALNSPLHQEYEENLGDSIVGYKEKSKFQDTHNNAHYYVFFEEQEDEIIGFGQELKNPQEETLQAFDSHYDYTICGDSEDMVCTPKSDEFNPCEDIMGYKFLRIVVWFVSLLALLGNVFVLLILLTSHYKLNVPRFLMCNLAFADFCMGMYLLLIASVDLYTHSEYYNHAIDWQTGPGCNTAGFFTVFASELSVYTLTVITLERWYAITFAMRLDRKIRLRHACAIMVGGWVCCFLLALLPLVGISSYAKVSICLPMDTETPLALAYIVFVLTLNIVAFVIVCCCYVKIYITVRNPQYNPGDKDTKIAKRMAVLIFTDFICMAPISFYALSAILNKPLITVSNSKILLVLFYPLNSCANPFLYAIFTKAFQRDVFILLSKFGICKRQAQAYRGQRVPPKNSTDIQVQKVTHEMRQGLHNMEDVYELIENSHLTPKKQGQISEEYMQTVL
# Summary of the method: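 TSHR-transfected HEK293 cells (2000/well) in HEPES-buffered HBSS with 70 uM RO 20-1724 were stimulated with 4 nM TSH (EC80, final) in the presence of compound. cAMP was measured by HTRF competition after lysis and 30 min at RT.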
# [10] = Quantitative high throughput screen for delayed death inhibitors of the malarial parasite plastid, 48 hour incubation (AID 488752); also: nearly all actives have a fitted effect of over 65% in size; also: potency is read from the fitted curve at half-maximal effect
# Summary of the method: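 One-generation (48 h) growth assay: a decrease in luciferase signal from an integrated reporter in P. falciparum-infected red cells (0.1% parasitemia, 2% hematocrit) after compound exposure at 37 C indicates parasite inhibition.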
Structure (SMILES),Potency [1],Potency [2],Potency [3],Potency [4],Potency [5],outcome [6],Potency [7],outcome [8],outcome [9],Potency [10]
O=[N+]([O-])c1ccc(CSc2ncnc3c2ncn3[C@@H]2O[C@H](CO)[C@@H](O)[C@H]2O)cc1,inactive,inactive,inactive,inactive,inactive,inactive,inactive,,,
CCCCCCCCc1ccc(-c2ccc(C(=O)O)cc2)cc1,inactive,inactive,inactive,inactive,inactive,inactive,,,,
NS(=O)(=O)C#Cc1ccccc1,inactive,4.74 µM (active),inactive,inactive,inactive,inactive,,,,
CCCCCCCCCCCCCCCCCC(=O)OC(CC(=O)O)C[N+](C)(C)C (stereo not given),inactive,inactive,inactive,inactive,inactive,inactive,,inactive,inactive,
Nc1ncnc2c1c(I)cn2[C@@H]1C[C@H](N)[C@@H](O)[C@H]1O,inactive,inactive,inactive,inactive,inactive,inactive,inactive,,,
O=C(Nc1ccccc1)c1cc([N+](=O)[O-])ccc1Cl,inactive,inactive,inactive,inactive,inactive,inactive,inactive,inactive,inactive,
CCCCCCCC/C=C\CCCCCCCC(=O)NCCO,,,inactive,inactive,inactive,inactive,,inactive,inactive,2.62 µM (active)
O=c1[nH]c2ccccc2n1CCCN1CCN(C(c2ccccc2)c2ccccc2)CC1,,,,,,,,inactive,inactive,inactive
CNC(=O)[C@H]1O[C@@H](n2cnc3c(NCc4cccc(I)c4)ncnc32)[C@H](O)[C@@H]1O,inactive,inactive,inactive,inactive,,,,,,
CCCCC#Cc1nc(NC)c2ncn([C@@H]3O[C@H](CO)[C@@H](O)[C@H]3O)c2n1,inactive,inactive,inactive,inactive,inactive,inactive,inactive,,,
N#C/C(=C\c1ccc(O)c(O)c1)C(=O)NCCCc1ccccc1,inactive,inactive,inactive,7.08 µM (active) and 8.44 µM (active),5.62 µM (active),inactive,inactive,inactive,inactive,
N.N.O=C(O)C1(C(=O)O)CCC1.[Pt],,,,31.6 µM (active),,,,inactive,inactive,inactive
CC(C)(C)NCC(O)COc1nsnc1N1CCOCC1 (stereo not given),,,,inactive,,,,inactive,,inactive
NCC1OC(O[C@H]2[C@H](O)[C@@H](OC3C(O)C(N)CC(N)C3OC3OC(CO)C(O)C(O)C3N)O[C@@H]2CO)C(N)C(O)C1O (stereo not given in full),inactive,inactive,inactive,inactive,inactive,inactive,,,,
Nc1ccn([C@@H]2O[C@H](CO)[C@@H](O)[C@@H]2O)c(=O)n1,,,,inactive,,,,inactive,,inactive
O=C(O)/C=C/C(O)c1ccc(Cl)cc1 (stereo not given),,,inactive,inactive,inactive,inactive,inactive,inactive,inactive,inactive
O=C1/C(=C/c2ccsc2)CC/C1=C\c1cccs1,inactive,inactive,inactive,inactive,,inactive,inactive,,,
N=c1ccn2c(n1)O[C@H]1[C@H](O)[C@@H](CO)O[C@H]12,inactive,inactive,,inactive,inactive,inactive,inactive,,,
O=C(c1ccc(Cl)cc1)N1CCN(c2ccc([N+](=O)[O-])c3ncccc23)CC1,inactive,inactive,inactive,,inactive,,inactive,,,
CCN(CC)c1ncnc2c1ncn2[C@@H]1O[C@H](COP(=O)(O)OP(=O)(O)C(Br)(Br)P(=O)(O)O)[C@@H](O)[C@H]1O,inactive,inactive,inactive,,inactive,inactive,inactive,,,
O=C(CCCCCN1CCN(c2ccccc2-c2ccccc2)CC1)NC1CCCc2ccccc21 (stereo not given),inactive,inactive,inactive,,,inactive,inactive,,,
